Activity calls are given as the source filed them.
Columns and labels:
[1] = tested on: PRMT1 (protein arginine N-methyltransferase 1); test: small molecules binding arginine methyltransferase PRMT1 – biochemical, small-molecule microarray, 635 nm fluorescence, primary screen (AID 1088); details: higher = more signal;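 further: binding of Prmt1 protein to compounds spotted on small-molecule microarray slides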
[2] = growth effects on S. cerevisiae YJM789 – YJM789 clinical isolate, OD600, 24 h, basal, primary screen (AID 1089); details: higher = more signal, called active from +8 up or from −8 down;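 further: growth of clinical yeast isolate S. cerevisiae YJM 789 seeded 1000 cells per well; test concentration not given here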
[3] = S. pombe growth modifiers, basal conditions – strain 972, OD600, 24 h, no modulator, primary screen (AID 1090);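 further: basal condition with compound alone and no growth modifier present; test concentration not given here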; details: S. pombe 972 growth, higher = more signal, called active from +8 up or from −8 down
[4] = budding yeast growth modifiers under rapamycin – strain BY4716, OD600, 96 h, primary screen (AID 1091); further: test concentration not given here; details: S. cerevisiae BY4716 + rapamycin, higher = more signal, called active from +8 up or from −8 down
[5] = target: Torsin-1A-interacting protein 2 (Homo sapiens) (UniProt Q8NFQ8); test: small molecules binding lysate-expressed LULL1 – cell lysate, human LULL1 lysate, 635/667 nm fluorescence, primary screen (AID 1092); details: small-molecule microarray, hLULL1 lysate binding, 635 nm fluorescence; higher = more signal;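 further: probe is lysate of COS7 cells overexpressing human LULL1; score merges per-feature 667 nm fluorescence with signal-to-noise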
[6] = optical density change of DRC41 E. coli – strain DRC41, OD650, 24 h, E. coli filamentation project, primary screen (AID 1093);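 further: MC1000 strain lacking acrAB efflux and sulA so SOS filamentation is blocked; test concentration not given here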; details: E. coli DRC41 growth, higher = more signal, called active from +8 up or from −8 down
[7] = probe aLefty2 binding to arrayed compounds – biochemical, biotinylated probe, 635/667 nm fluorescence, primary screen (AID 1094); details: small-molecule microarray, higher = more signal;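 further: score merges spot fluorescence near 667 nm with spot signal-to-noise ratio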
[8] = tested on: Noggin (protein binding on small-molecule microarray); test: small molecules binding Noggin protein – biochemical, 635/667 nm fluorescence, primary screen (AID 1095); details: 635 nm fluorescence, higher = more signal;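 further: score merges 667 nm feature fluorescence with signal to noise over triplicate slides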
[9] = target: Neurogenic locus notch homolog protein 3 (Homo sapiens) (UniProt Q9UM47); test: small molecules binding NOTCH3 protein – biochemical, 635/667 nm fluorescence, primary screen (AID 1096); details: small-molecule microarray, 635 nm fluorescence, higher = more signal
[10] = probe aEGFR binding to arrayed compounds – biochemical, biotinylated probe, 635/667 nm fluorescence, primary screen (AID 1097); details: small-molecule microarray, higher = more signal;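 further: probe is a biotinylated anti-EGFR antibody binding compounds printed on slides; score combines fluorescence near 667 nm and signal to noise of each spot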
[11] = tested on: Plasmodium falciparum Sir2 (PF13_0152, Sir2A); test: Plasmodium falciparum Sir2A binding compounds – biochemical, small-molecule microarray, 635 nm fluorescence, primary screen (AID 1098); details: fluorescence 635 nm, higher = more signal;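 further: score merges spot fluorescence intensity with its signal-to-noise ratio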
[12] = probe aDKK1 binding to arrayed compounds – biochemical, biotinylated probe, 635/667 nm fluorescence, primary screen (AID 1099); details: small-molecule microarray, higher = more signal;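 further: score merges 667nm spot fluorescence with signal to noise across triplicate slides; reference of the scale not given here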
[13] = probe aCHRDL2 binding to arrayed compounds – biochemical, biotinylated probe, 635/667 nm fluorescence, primary screen (AID 1100); details: small-molecule microarray, higher = more signal
[14] = change in splice reporter luminescence, either direction, cell-based, HEK293, spliceosome inhibition project, primary screen (AID 1101); details: HEK293 splicing luciferase reporter, 24 h, higher = more signal, called active from +8 up or from −8 down;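 further: HEK293 cells carrying a splicing-competent luciferase reporter gene; test concentration not given here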
[15] = target: Fibroblast growth factor 10 (Homo sapiens) (UniProt O15520); test: compounds binding fibroblast growth factor 10 – biochemical, small-molecule microarray, 635 nm fluorescence, primary screen (AID 1102); details: FGF10 binding, fluorescence 635 nm, higher = more signal
[16] = tested on: glycogen synthase kinase-3 (GSK3A per assay name; protocol says GSK3B); test: compounds binding glycogen synthase kinase-3 – biochemical, small-molecule microarray, 635 nm fluorescence, GSK3A, primary screen (AID 1103); details: fluorescence 635 nm, higher = more signal; further: the record names both GSK3A and GSK3B
[17] = target: Epidermal growth factor receptor (Homo sapiens) (UniProt P00533); test: compounds binding epidermal growth factor receptor – biochemical, small-molecule microarray, 635 nm fluorescence, primary screen (AID 1104); details: EGFR binding, higher = more signal;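 further: score merges 667 nm emission intensity with spot signal to noise over triplicate slides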
[18] = target: Follistatin-related protein 3 (Homo sapiens) (UniProt O95633); test: compounds binding follistatin-related protein 3 – biochemical, small-molecule microarray, 635 nm fluorescence, primary screen (AID 1105); details: FSTL3 binding, higher = more signal;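 further: score merges emission near 667 nm and signal to noise per printed spot across three slides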
[19] = target: Dickkopf-related protein 1 (Homo sapiens) (UniProt O94907); test: small molecules binding DKK1 protein – biochemical, small-molecule microarray, 635 nm fluorescence scan, primary screen (AID 1106); details: higher = more signal;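 further: score merges emission near 667 nm with signal to noise over three replicate slides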
[20] = tested on: Inhibin beta A chain (activin A); test: small molecules binding activin A – biochemical, small-molecule microarray, 635 nm fluorescence scan, primary screen (AID 1107); details: INHBA, higher = more signal;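 further: mouse activin A protein probed at 4.33 µg/mL on printed slides; score merges bound-protein fluorescence near 667 nm with spot signal-to-noise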

Sequence of Fibroblast growth factor 10 (Homo sapiens) (O15520 whole entry, looked up): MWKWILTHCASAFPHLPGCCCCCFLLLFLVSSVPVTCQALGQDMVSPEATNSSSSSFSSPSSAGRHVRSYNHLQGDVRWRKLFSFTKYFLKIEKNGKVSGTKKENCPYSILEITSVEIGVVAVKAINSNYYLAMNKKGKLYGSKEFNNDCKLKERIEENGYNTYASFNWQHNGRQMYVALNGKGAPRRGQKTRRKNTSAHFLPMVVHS
Sequence of Epidermal growth factor receptor (Homo sapiens) (P00533 whole entry, looked up): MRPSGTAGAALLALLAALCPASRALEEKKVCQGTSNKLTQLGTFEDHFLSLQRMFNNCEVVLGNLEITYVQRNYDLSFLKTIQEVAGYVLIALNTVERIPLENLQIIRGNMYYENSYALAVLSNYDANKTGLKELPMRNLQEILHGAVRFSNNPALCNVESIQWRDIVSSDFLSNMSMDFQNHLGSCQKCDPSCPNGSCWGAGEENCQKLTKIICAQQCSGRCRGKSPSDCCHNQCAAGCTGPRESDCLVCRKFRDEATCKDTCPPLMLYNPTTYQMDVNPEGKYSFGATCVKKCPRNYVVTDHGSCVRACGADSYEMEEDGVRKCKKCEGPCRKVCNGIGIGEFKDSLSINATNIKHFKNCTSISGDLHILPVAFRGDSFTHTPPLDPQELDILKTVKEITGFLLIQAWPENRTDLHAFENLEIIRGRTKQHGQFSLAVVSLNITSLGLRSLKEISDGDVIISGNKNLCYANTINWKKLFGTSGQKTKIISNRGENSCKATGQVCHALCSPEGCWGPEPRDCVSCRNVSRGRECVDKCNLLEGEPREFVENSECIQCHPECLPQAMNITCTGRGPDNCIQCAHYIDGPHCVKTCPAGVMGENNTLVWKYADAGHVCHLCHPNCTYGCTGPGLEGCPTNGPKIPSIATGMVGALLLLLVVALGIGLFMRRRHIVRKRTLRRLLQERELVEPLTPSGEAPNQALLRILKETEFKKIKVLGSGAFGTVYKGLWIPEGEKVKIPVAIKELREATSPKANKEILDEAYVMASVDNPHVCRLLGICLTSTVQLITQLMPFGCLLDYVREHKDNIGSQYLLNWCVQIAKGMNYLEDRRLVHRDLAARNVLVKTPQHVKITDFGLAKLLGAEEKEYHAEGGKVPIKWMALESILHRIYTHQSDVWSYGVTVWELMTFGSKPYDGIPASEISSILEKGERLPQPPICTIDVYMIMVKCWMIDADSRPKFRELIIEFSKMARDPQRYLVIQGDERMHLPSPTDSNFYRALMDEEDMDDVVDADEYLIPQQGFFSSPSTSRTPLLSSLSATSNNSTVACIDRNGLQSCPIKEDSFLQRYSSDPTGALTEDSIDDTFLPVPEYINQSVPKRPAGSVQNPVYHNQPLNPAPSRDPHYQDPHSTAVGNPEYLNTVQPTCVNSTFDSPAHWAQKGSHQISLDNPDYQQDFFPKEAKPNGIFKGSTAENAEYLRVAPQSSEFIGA
Sequence of Torsin-1A-interacting protein 2 (Homo sapiens) (Q8NFQ8 whole entry, looked up): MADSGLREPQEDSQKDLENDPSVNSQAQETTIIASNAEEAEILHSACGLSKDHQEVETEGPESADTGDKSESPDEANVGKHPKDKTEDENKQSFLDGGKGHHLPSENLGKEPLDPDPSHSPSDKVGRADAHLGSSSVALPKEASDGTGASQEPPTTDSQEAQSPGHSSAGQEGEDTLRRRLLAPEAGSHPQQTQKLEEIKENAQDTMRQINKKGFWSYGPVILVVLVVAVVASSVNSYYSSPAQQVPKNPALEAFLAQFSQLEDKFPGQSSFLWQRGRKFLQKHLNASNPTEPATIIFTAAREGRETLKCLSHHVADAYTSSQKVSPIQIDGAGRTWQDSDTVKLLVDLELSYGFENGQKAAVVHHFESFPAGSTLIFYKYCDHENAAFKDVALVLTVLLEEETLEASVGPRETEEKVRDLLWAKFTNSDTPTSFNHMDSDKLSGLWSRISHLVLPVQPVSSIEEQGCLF
Sequence of Follistatin-related protein 3 (Homo sapiens) (O95633 whole entry, looked up): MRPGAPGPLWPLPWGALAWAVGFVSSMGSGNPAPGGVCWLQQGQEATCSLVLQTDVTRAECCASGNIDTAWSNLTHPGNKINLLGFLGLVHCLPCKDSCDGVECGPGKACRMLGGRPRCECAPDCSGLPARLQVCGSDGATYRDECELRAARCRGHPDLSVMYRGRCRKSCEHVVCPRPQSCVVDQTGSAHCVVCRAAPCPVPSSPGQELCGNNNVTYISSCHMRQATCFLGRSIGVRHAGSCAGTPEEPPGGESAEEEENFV
Sequence of Neurogenic locus notch homolog protein 3 (Homo sapiens) (Q9UM47 whole entry, looked up): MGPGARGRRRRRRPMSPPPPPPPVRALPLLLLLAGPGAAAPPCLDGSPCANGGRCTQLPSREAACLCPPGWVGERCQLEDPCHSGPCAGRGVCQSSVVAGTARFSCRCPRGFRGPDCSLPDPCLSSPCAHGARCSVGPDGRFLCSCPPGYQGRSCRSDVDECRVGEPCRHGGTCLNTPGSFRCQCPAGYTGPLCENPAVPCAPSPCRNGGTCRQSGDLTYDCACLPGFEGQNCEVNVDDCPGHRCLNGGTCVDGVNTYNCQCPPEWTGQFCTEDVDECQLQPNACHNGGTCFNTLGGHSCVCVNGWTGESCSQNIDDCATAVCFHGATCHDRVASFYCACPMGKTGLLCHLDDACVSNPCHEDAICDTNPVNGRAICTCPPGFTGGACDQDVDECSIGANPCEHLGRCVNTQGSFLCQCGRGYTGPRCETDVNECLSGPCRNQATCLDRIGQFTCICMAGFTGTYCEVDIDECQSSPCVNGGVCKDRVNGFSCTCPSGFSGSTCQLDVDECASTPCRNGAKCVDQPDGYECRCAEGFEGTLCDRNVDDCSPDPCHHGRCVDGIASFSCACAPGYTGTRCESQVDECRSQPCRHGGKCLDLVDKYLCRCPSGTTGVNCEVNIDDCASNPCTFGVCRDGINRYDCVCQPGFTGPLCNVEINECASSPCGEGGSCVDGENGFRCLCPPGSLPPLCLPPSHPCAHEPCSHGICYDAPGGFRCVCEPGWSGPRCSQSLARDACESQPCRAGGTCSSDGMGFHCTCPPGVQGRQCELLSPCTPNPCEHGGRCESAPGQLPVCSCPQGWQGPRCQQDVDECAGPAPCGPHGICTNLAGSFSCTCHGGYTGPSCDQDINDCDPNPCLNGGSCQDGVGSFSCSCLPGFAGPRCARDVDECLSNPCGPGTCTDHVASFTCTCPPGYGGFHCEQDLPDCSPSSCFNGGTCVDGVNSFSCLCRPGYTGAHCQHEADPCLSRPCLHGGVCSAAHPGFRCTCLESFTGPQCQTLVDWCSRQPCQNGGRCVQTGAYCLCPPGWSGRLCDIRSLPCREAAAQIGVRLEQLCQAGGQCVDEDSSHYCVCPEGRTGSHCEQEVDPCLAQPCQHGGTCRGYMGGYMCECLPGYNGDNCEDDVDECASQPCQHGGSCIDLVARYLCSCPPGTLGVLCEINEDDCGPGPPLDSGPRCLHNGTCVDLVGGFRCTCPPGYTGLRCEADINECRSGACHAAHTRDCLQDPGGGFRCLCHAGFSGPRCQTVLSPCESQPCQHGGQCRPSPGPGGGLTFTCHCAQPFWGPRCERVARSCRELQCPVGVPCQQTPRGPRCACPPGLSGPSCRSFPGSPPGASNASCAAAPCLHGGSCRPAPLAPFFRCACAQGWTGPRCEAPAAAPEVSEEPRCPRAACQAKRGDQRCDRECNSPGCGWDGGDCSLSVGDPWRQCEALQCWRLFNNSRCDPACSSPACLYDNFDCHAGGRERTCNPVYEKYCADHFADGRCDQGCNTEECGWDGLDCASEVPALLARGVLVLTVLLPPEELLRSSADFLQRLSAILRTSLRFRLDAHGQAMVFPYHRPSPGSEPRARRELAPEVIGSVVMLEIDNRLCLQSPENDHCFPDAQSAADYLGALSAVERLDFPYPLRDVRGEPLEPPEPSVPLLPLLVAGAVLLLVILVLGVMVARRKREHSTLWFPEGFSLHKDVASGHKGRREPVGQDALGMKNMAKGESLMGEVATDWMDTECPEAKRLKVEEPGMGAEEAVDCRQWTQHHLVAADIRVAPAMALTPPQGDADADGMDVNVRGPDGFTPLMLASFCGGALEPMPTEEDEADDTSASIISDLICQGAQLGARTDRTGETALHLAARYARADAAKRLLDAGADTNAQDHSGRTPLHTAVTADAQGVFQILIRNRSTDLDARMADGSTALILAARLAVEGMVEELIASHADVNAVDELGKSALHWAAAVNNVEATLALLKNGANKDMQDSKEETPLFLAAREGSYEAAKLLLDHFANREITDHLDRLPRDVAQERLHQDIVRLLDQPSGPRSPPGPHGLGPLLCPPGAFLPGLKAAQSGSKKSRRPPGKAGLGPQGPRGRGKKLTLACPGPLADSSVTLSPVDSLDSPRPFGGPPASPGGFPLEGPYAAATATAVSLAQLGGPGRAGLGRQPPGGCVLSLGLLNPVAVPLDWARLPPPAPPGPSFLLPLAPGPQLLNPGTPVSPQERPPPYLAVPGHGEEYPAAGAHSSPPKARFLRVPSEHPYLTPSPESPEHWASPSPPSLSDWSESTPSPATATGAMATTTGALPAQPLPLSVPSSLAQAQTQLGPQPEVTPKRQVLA
Sequence of Dickkopf-related protein 1 (Homo sapiens) (O94907 whole entry, looked up): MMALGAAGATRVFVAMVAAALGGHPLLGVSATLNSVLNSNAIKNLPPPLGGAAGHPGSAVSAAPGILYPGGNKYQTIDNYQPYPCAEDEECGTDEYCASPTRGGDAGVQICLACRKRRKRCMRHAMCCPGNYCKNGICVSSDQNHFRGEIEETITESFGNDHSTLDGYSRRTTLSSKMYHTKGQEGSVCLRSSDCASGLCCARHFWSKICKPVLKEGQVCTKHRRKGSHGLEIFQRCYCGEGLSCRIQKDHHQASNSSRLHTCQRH

SMILES | composite z-score [1] | z-score [2] | z-score [3] | z-score [4] | composite z-score [5] | z-score [6] | composite z-score [7] | composite z-score [8] | composite z-score [9] | composite z-score [10] | composite z-score [11] | composite z-score [12] | composite z-score [13] | z-score [14] | composite z-score [15] | composite z-score [16] | composite z-score [17] | composite z-score [18] | composite z-score [19] | composite z-score [20]
COC(=O)[C@@]1(Cc2ccccc2)[C@H]2c3cc(C(=O)N(C)C)n(Cc4ccc(O)c(OC)c4)c3C[C@H]2CN1C(=O)c1ccccc1 | 1.18 | 0.473 (inactive) | -0.455 (inactive) | 0.836 (inactive) | 2.74 | 0.195 (inactive) | -0.0203 | -0.372 | 0.895 | 0.38 | 1.37 | 0.722 | 0.295 | -6.3 (inactive) | -0.27 | 0.255 | -0.34 | 0.764 | -0.65 | 0.637
C#CCOC(=O)N[C@H](C=CCCCC)c1ccccc1 | -0.893 | 0.126 (inactive) | -0.091 (inactive) | 0.0673 (inactive) | 2.96 | 0.392 (inactive) | 0.148 | -0.373 | -0.404 | 0.0082 | -0.257 | 0.326 | 0.942 | -0.341 (inactive) | 0.605 | 0.35 | 0.241 | -0.484 | -0.352 | 0.983
COC(=O)C(CC#Cc1ccc2c(c1)[C@]1(C(=O)N2)[C@H](c2ccc(OCCO)cc2)N2[C@H](c3ccccc3)[C@H](c3ccccc3)OC(=O)[C@H]2[C@@H]1C(=O)O)C(=O)OC | 1.53 | 2.49 (inactive) | -0.0363 (inactive) | -0.881 (inactive) | 3.1 | 1.95 (inactive) | 0.607 | 0.612 | 0.822 | 0.374 | 1.78 | 1.18 | 0.931 | -0.609 (inactive) | 0.809 | 1.03 | 0.194 | 0.808 | 0.119 | 0.765
C[N+](C)(C)CCCC[C@@H]1NC(=O)[C@H]2C[C@@H](C(=O)NCCCCCCN)[C@@H](c3cccc(OCCO)c3)N2C1=O | 1.54 | -0.0132 (inactive) | -0.87 (inactive) | -0.133 (inactive) | 3.06 | 0.27 (inactive) | 1.08 | 1.15 | 1.07 | 0.693 | 1.56 | 1.82 | 0.984 | -0.481 (inactive) | 1.17 | 1.33 | 0.717 | 1.28 | 1.27 | 1.63
CC(C)C[C@@H]1NC(=O)[C@@H]2C[C@H](C(=O)NCCCC[N+](C)(C)C)[C@H](c3cccc(OCCO)c3)N2C1=O | 1.31 | 1.14 (inactive) | 0.936 (inactive) | -0.567 (inactive) | 0.622 | -0.329 (inactive) | -0.0123 | 1.84 | 1.04 | -0.0069 | 1.66 | -0.184 | -0.103 | -0.44 (inactive) | 0.59 | 0.914 | 0.357 | 1.31 | 1.95 | 0.88
CCCNC(=O)[C@@]1(Sc2ccc(C)cc2)CC(=O)N(Cc2ccccc2)[C@@H]1c1ccc(CO)cc1I | 0.933 | -1.09 (inactive) | -1.46 (inactive) | 0.605 (inactive) | 0.869 | 0.605 (inactive) | -0.0866 | 0.54 | 0.282 | -0.11 | 0.523 | 0.806 | 0.484 | -0.494 (inactive) | 0.559 | 0.108 | 0.183 | 0.942 | 0.353 | 1.47
COCCOC(=O)N1C(=O)[C@@]2(c3cc(C#CC4(O)CCCCCC4)ccc31)[C@H](C(=O)NC[C@H](O)c1ccccc1)[C@H]1C(=O)O[C@H](c3ccccc3)[C@H](c3ccccc3)N1[C@@H]2c1ccc(OCCO)cc1 | 1.55 | 1.94 (inactive) | 0.814 (inactive) | 5.65 (inactive) | 2.33 | 1.35 (inactive) | -0.121 | 1.78 | 1.15 | -0.0978 | 0.971 | -0.0726 | -0.0689 | -1.15 (inactive) | 0.68 | 0.673 | 0.429 | 0.834 | 0.348 | 0.193
CCCN1C(=O)[C@@H]2Cc3c([nH]c4ccccc34)[C@@H](c3cccc(O)c3)N2C1=O | 0.213 | -0.521 (inactive) | -0.132 (inactive) | 0.385 (inactive) | 0.379 | 0.317 (inactive) | -0.0823 | 0.287 | 0.423 | -0.0424 | 0.292 | -0.0726 | -0.0794 | 1.08 (inactive) | 0.415 | 0.718 | 0.578 | 0.493 | 1.14 | 0.275
COC(=O)[C@@]1(Cc2ccccc2)[C@H]2c3cc(C(=O)N4CCCC4)n(Cc4ccc(OC(F)(F)F)cc4)c3C[C@H]2CN1C(=O)c1ccccc1 | 0.325 | 1.54 (inactive) | 1.5 (inactive) | 3.42 (inactive) | 3.29 | -1.43 (inactive) | 0.961 | 0.0283 | 1.04 | 0.647 | 0.716 | 1.34 | 1.4 | -0.286 (inactive) | 0.872 | 0.728 | -0.357 | 0.685 | -0.909 | 1.08
CCCC[C@H]1OB(O)C[C@H]2C1=C(COc1ccccc1)Cn1c(=O)n(-c3ccccc3)c(=O)n12 | 0.905 | 0.54 (inactive) | -4.94 (inactive) | 0.59 (inactive) | 2.24 | -0.298 (inactive) | -0.116 | 0.836 | 0.733 | -0.0947 | 0.918 | -0.149 | -0.387 | 0.142 (inactive) | 0.926 | 0.61 | 0.283 | 1.01 | 0.203 | 0.54

Source: PubChem BioAssay
